PNC inhibitor: High Content Assay for Compounds that inhibit the Assembly of the Perinucleolar Compartment | PC3M PTB-GFP, PNC prevalence imaging, 16 h; active compounds read low | activity change (PNC), negative = inhibition, % at 10 µM | hit rate 3.1% among 140,000 | AID 2417, 2010;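 active means readout at or below -70, meaning at least 70% loss of cells showing the perinucleolar compartment, a nuclear body marking cancer cells; inconclusive means readout between -30 and a set limit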;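 further: plate controls were DMSO wells for no effect and camptothecin positive control wells for full effect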
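PC3M cells stably expressing PTB-GFP, 750–1000 cells/well, treated 16 h at 37 °C with compound (23 nl of library stock), in duplicate. After paraformaldehyde fixation and Hoechst stain, imaged at 20x; PNC prevalence scored by image analysis.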
ALDH1A1 inh: qHTS Assay for Inhibitors of Aldehyde Dehydrogenase 1 (ALDH1A1). Aldehyde dehydrogenase 1A1 (Homo sapiens), P00352. Purified ALDH1A1, NADH fluorescence, propionaldehyde substrate. Potency, µM (doses to about 75.3 µM), for inactives: at the top dose activity, negative = inhibition, actives largely listed as inhibitors. hit rate 7.3% among 220,000;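 further: potency means the concentration at half of the fitted maximal effect; plate controls were no enzyme wells and a reference inhibitor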
Target sequence (P00352 whole entry, looked up): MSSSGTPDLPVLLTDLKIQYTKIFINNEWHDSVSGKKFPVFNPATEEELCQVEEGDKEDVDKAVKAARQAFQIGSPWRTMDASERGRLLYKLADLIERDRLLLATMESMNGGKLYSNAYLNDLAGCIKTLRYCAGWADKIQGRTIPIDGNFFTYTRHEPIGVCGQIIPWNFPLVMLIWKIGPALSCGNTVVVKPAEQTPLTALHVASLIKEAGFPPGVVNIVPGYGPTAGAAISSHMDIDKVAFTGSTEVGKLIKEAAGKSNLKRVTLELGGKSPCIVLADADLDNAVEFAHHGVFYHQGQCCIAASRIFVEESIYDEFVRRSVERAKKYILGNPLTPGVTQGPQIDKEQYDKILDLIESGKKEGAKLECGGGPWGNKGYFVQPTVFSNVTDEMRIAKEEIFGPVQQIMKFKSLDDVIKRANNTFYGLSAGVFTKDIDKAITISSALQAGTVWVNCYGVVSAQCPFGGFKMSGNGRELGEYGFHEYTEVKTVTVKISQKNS
HPGD block: qHTS Assay for Inhibitors of HPGD (15-Hydroxyprostaglandin Dehydrogenase). 15-hydroxyprostaglandin dehydrogenase [NAD(+)] (Homo sapiens), P15428. purified HPGD, NADH fluorescence kinetic, PGE2 substrate. Potency, µM, for the others: at the highest dose activity change, negative = inhibition, usual class: inhibitors. hit rate 4.3% among 150,000; further: potency means the concentration at half of the fitted maximal effect
Target sequence (P15428 whole entry, looked up): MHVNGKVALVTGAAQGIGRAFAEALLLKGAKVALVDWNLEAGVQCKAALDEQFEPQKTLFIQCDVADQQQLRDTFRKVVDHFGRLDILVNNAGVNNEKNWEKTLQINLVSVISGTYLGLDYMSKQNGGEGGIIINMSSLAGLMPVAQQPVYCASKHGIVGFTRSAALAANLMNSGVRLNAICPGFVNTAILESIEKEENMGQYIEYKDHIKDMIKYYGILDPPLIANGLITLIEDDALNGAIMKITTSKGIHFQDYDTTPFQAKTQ
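20 nM HPGD preincubated 15 min at room temperature with compound in 50 mM Tris-HCl pH 8, 0.01% Tween 20. Started with 1 mM NAD+ and 30 uM prostaglandin E2; NADH fluorescence (360/450 nm) read 5 times over 30-s intervals, last minus first.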
Luc counter: Counterscreen for Luciferase (Kinase-Glo TM) Inhibition. Luciferin 4-monooxygenase (Photuris pensylvanica), Q27757. Kinase-Glo luciferase, ATP luminescence, 8 min. Potency, µM (series often up to 38.3 µM), without a hit: at the top dose activity change, negative = inhibition, actives largely listed as inhibitors. hit rate 0.28% among 200,000. AID 1379, 2008; active means well fitted inhibition curve with a large enough effect; inconclusive means small, poorly fitted or top-dose-only effect; further: potency means the concentration at half of the fitted maximal effect; nearly all actives have a fitted effect of over 60% in size
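Substrate mix (final 50 mM imidazole pH 7.2, 50 mM KCl, 7 mM MgCl2, 10 uM ATP, 0.01% Tween 20, 0.05% BSA) plus pin-tool compound, then Kinase-Glo detection mix; 8 min ambient, luminescence read.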
Lamin A splicing: qHTS Assay for Modulators of Lamin A Splicing; HeLa LMNA splicing GFP/RFP minigene ratio, 48 h; Potency, µM (series often up to 46.1 µM), without a hit: at the highest dose ratio change, negative = inhibition, most hits filed as inhibitors; hit rate 0.01% among 200,000; AID 1487, 2009; active means well fitted inhibition curve with a large enough effect in the signal ratio, with a control signal flat, not every such curve was filed as active; inconclusive means small, poorly fitted or top-dose-only effect, or effect the other way, or a change in a side signal; the % refers to the signal ratio; further: potency means the concentration at half of the fitted maximal effect
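Read-out is the ratio of GFP to DsRed2 object intensity, acquired by 488 nm laser-scanning cytometry on HeLa lamin A-EGFP minigene reporter cells. Compound incubation 48 hrs at 37 °C in Opti-MEM with 2% FBS; DMSO 0.5% final.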
* = called active by the depositor; ? = inconclusive; / = no result given; [ ] = dose if it differs, or a comment. Only some compounds are listed: those with a hit (about 10% of all), similar ones and a draw of the others. Unless noted, the call rests on the fitted dose curve; in most records, active means well fitted inhibition curve with a large enough effect (not every such curve was filed as active); inconclusive means small, poorly fitted or top-dose-only effect, or another doubt; inactive means no such curve, though single readings can be large or run the other way. Unless noted, on the % scale 0 is the no-effect control and ±100 the full control effect.

SMILES | PNC inhibitor | ALDH1A1 inh | HPGD block | Luc counter | Lamin A splicing
S=c1[nH]nc([C@@H]2C[C@H]2c2ccccc2)n1-c1ccccc1 | ? | ? | 25µM* | 0% | 1%
Cc1cccc2cc(CN(Cc3nnnn3C3CCCCC3)C3CCCC3)c3nnnn3c12 | -15 | 3.2µM* | -2% | 4% | -6%
N#Cc1cccc(NC(=O)N2CCCC3(CCN(S(=O)(=O)c4ccccc4)CC3)C2)c1 | / | -12% | 3% | 2% | /
O=C(c1ccco1)N1CCC2(CCCN(c3ccccn3)C2)CC1 | / | ? | -27% | 1% | /
Cc1ccc(N2CCN(C(=O)c3noc4c3COc3ccc(C)cc3-4)CC2)c(C)c1 | / | / | / | / | 14%[46 µM]
CC1CC2(C)Oc3ccccc3C3OCC1(COC(=O)Nc1ccccc1)C(C)C32 (stereo not drawn) | / | -2% | -4% | 2% | /
COc1ccc(CCNC(=O)c2ccc(Cl)c(S(=O)(=O)N(C)c3ccccc3)c2)cc1 | -89* | 0% | -15% | 1% | ?
S=c1[nH]nc(COc2ccccc2)n1C1CCCCC1 | -6 | ? | 22µM* | 3% | 3%
Cc1c(-c2cccs2)[n+](=O)c2c(n1[O-])CCCC2 | -100* | -4% | -5% | 0% | 2%
CCc1ccccc1NC(=O)CN1C(=O)c2cccnc2Sc2ccccc21 | / | / | / | / | -6%[46 µM]
CC(=O)NCC(=O)N[C@H](CCC(=O)O)C(=O)O | / | 7% | -8% | 0% | /
COc1ccc(NCC(=O)Nc2ccc(C#N)cc2)cc1Cl | 6 | 10µM* | -16% | 7% | 0%
COCCn1c(C)cc(C2=NNC(=Nc3ccccc3F)SC2)c1C | 14 | 18µM* | -23% | -15% | -1%
O=c1cc(-c2ccccc2)oc2cc(O)c(O)cc12 | / | 2% | 18µM* | -13% | /
CCN(CC)C(=O)c1sc2nc(-c3ccc(OC)cc3)cn2c1C | 15 | -14% | 14µM* | -4% | 2%
Cc1ccc(C(=O)NCc2n[nH]c(=S)n2-c2ccccc2)cc1[N+](=O)[O-] | / | ? | / | 0% | /
COC(=O)C[C@H]1c2ccccc2[C@H]2C(=C[C@@H](C)[C@H]3C(=O)N(O)C(=O)[C@H]32)N1C(=O)OC | / | -17%[13.5 µM] | -10% | -3%[7.66 µM] | ?
Cc1nn(C)c(C)c1NC(=O)c1ccnn1C | -30 | 18µM* | -7% | 0% | 11%
Cc1cc2nc3[nH]c4c(Cl)cc(Cl)cc4c3nc2cc1C | / | -8%[13.5 µM] | -7% | -8%[7.66 µM] | /
CCOCC(=O)Nc1nnc(COc2ccc(Cl)cc2)s1 | -22 | 3.5µM* | 11µM* | -3% | ?
O=C(Nc1ccc(OCc2ccccc2)cc1)c1cccnc1 | -112* | 9% | -19% | -4% | 22%
CC(=O)Nc1ccc(NC(=O)c2ncoc2-c2ccco2)cc1 | / | / | / | / | 13%[46 µM]
COC(=O)c1ccc(Cl)cc1NC(=O)N1CCC(CN2CCC(C)CC2)CC1 | / | / | / | / | -7%[46 µM]
O=C(CSc1nnc(SCc2cccc3ccccc23)s1)N/N=C/c1c[nH]c2ccccc12 | 9 | 14µM* | -9% | 2% | ?
O=C1C2C(C(=O)N1CCc1ccccc1)C1C=CC2C12CC2 (stereo not drawn) | -23 | ? | -2% | -2% | -13%
SMILES | PNC inhibitor | ALDH1A1 inh | HPGD block | Luc counter | Lamin A splicing
CC(C)CC(C(=O)NCCc1ccccc1)N1Cc2ccccc2C1=O (stereo not drawn) | / | / | / | / | -6%[46 µM]
CC(NC(=O)COC(=O)Cc1ccsc1)c1ccccc1 (stereo not drawn) | 33 | 7% | -13% | 2% | ?
CN(C)c1ccc(N=NS(=O)(=O)O)cc1 | / | 10µM* | -16% | / | /
O=C(CSc1nc(=O)[nH]c2c1CCCC2)NCc1ccccc1Cl | / | / | / | / | 7%[46 µM]
COc1ccc(C)cc1-n1[nH]nnc1=S | / | 10µM* | / | -3% | ?
O=C(Oc1ccccc1)N1CCC2(CCCN(c3ccc(-c4ccccc4)cc3)C2)CC1 | / | ? | -8% | -2% | /
CCCn1nc(C(=O)Nc2cccc(C(=O)OC)c2)c2ccccc2c1=O | 10 | 4.5µM* | -12% | -2% | ?
CCCCc1nn2c(=O)cc(COC(=O)c3ccccc3NC(=O)C3CCCCC3)nc2s1 | / | / | / | / | -4%[46 µM]
Cc1cccn2c(=O)c(/C=C(\C#N)C(=O)NCc3ccco3)c(N3CCCC(C)C3)nc12 (stereo not drawn) | ? | 25µM* | 16µM* | 1% | -12%
O=C1NCCCN1Cc1ccc(F)cc1Cl | 22 | 4.5µM* | -20% | -5% | -2%
COc1ccc(NC(=O)c2ccc3c(=O)n(-c4ccc(OC)cc4OC)c(=S)[nH]c3c2)c(OC)c1 | / | ? | / | -4% | -9%[9.22 µM]
COc1ccc(N=C2SC(CC(=O)Nc3ccccc3)C(=O)N2CCc2ccccn2)cc1 (stereo not drawn) | 20 | -1% | -21% | 0% | -4%
COc1ccc(C2CC2/C(C)=N/OC(=O)c2cccs2)cc1 (stereo not drawn) | 77 | -14% | 22µM* | -2% | 15%
Cc1c(C(=O)N2CCCCCC2)nnn1-c1nonc1N | 60 | 11µM* | 32µM* | -2% | -4%
COc1ccc2nc(NCc3ccccc3)[nH]c2c1 | ? | 2% | -3% | -1% | -25%
Cc1nn(C(C)(C)C)c(N)c1-c1ccccc1 | 95 | 11% | 28µM* | 1% | 3%
COc1cccc([C@@H]2Oc3ccc(Br)cc3C(=O)[C@H]2OC(=O)NS(=O)(=O)c2ccc(F)cc2)c1 | / | ? | -9% | 2% | /
NNC(=O)c1nnn(-c2nonc2N)c1CN1CCc2ccccc2C1 | / | 4µM* | / | 2% | -14%[46 µM]
Cc1csc(/C(=N\O)c2csc(C)n2)n1 | -100* | 16% | -10% | -4% | 8%
CCN(CC)CCNC(=O)COc1ccc(Cl)cc1Cl | -17 | 9% | 1% | -8% | 4%
O=c1[nH]ncc2c3ccccc3n(Cc3ccccc3)c12 | 67 | -6% | -13% | -5% | 0%
COCCN=C1OC(=O)N2C(=O)C3=C4C(C[C@H]5C(=O)N(c6ccccc6)C(=O)[C@H]5[C@H]4[C@@]12Cc1ccccc1)[C@H]1C(=O)N(c2ccccc2)C(=O)[C@H]1[C@H]3C (stereo partly drawn) | / | -1% | -11% | -4% | /
S=c1[nH]nc(CCc2ccc(Cl)cc2)o1 | 58 | ? | -14% | 0% | 11%
O=C(COc1ccc(Cl)cc1Cl)OCC(=O)N1CCCc2ccccc21 | ? | 4% | -7% | 1% | -15%
CCOC(=O)Cc1csc(/C(=N/O)C(N)=O)n1 | 0 | 28µM* | -12% | 3% | ?
O=C(Cn1[nH]c(=O)c2ccccc2c1=O)OCC(=O)N1CCCc2ccccc21 | -97* | 4% | -11% | 2% | 6%
